Data taken from PubChem BioAssay AID1254 (The Scripps Research Institute Molecular Screening Center, 2008).
Among all 1,200 compounds or so, about 250 (21%) were called active. A selection follows. Unmarked numbers belong to inactive results. No stated cut-off is given here; in the data, active means inhibition above about 20%; inactive means the rest.

These compounds were tested against Neuropeptide Y receptor type 1 (Homo sapiens) (UniProt P25929) (assay: blockers of human NPY-Y1 signalling – HEK293-CNG cells, membrane potential fluorescence, triplicate, confirmation (AID 1254;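 further: 0% = vehicle with agonist plus stimulus and 100% = stimulus alone without agonist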)). Settings: cAMP, at 3.6 µM, hits give high values, NPY challenge against isoproterenol-raised cAMP.
Neuropeptide Y receptor type 1 (Homo sapiens), sequence (P25929 whole entry, looked up): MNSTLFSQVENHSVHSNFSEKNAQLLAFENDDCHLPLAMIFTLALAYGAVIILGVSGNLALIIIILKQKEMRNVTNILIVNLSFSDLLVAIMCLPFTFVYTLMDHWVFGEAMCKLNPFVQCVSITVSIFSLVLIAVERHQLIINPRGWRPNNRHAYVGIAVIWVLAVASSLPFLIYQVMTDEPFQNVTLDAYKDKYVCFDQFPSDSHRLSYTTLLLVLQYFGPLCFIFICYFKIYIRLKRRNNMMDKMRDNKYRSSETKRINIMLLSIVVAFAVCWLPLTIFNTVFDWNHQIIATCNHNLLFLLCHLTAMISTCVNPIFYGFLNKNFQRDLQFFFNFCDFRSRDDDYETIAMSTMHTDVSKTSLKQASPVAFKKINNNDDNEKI

SMILES | inhibition
CS(=O)(=O)N1CCCC(C(=O)N2CCOCC2)C1 (stereo not drawn) | -0.5%
COC(=O)c1ccc(C(NC(=O)OCc2ccccc2)/C(C)=C/[C@@H](C)C(=O)NCc2ccc(OC)c(OC)c2)cc1 (stereo partly drawn) | 15.9%
CCN1CCN(CCNC(=O)c2ccc(/C=C3/Sc4ccccc4N(Cc4cccc(C)c4)C3=O)cc2)CC1 | 14.5%
Oc1ccc(-c2[nH]ncc2-c2nc3ccccc3s2)c(O)c1 | 53% (active)
Cc1ccccc1Nc1scc(-c2ccc(Br)cc2)[n+]1-c1ccccc1C | 18.4%
CC(=O)N1CC(C)c2scc(C)[n+]2-c2ccccc21 (stereo not drawn) | -0.57%
Cc1ccc2nc(-c3ccccn3)cc(C(=O)Nc3ccc4c(c3)OCO4)c2c1 | 27% (active)
Cc1nc(-c2ccccc2)sc1C(=O)/C=C/c1ccccc1 | 7.83%
CCCOC(=O)c1[nH]c2c(c1C)C(=O)CC(c1cccs1)C2 (stereo not drawn) | 7.07%
O=C(NCCCN1CCOCC1)c1cnn2c(-c3ccccc3)cc(-c3ccccc3)nc12 | 25% (active)
COc1ccc(C2Nc3ccccc3C(=O)N2Cc2ccccc2)cc1Cn1nnc2ccccc21 (stereo not drawn) | 11.8%
CC(Oc1ccc2ccccc2c1)C(=O)NNC(=S)NC(=O)c1ccco1 (stereo not drawn) | 10.5%
Cc1cc(C(C)(C)C)oc1C(=O)N(CC(=O)NC1CCCC1)Cc1ccc(Cl)cc1 | 25.8% (active)
c1ccc(-c2ccccc2OCCN2CCCCC2)cc1 | 4.72%
CN(C)CCCCCN(C)Cc1cc2ccccc2o1 | 9.51%
CCCC(=O)Nc1nc2ccc(NC(=O)c3c(F)c(F)c(OC)c(F)c3F)cc2s1 | 6.69%
O=C(NCCc1ccc2c(c1)OCCO2)c1cc2ccccc2o1 | 13.2%
COc1cccc(CNCCc2c[nH]c3ccccc23)c1OCc1ccccc1F | 9.73%
OCC1(CCc2ccccc2)CCN(Cc2ccc3nsnc3c2)CC1 | 9.69%
COc1ccc(C(=O)CSc2nnc(COc3ccccc3)n2Cc2ccco2)cc1 | 5.39%
CCOC(=O)c1nn(-c2cccc(C)c2)cc1C(=O)c1ccccc1 | 5.58%
Cc1ccc(C(=O)N/C(=C/c2ccc(-c3cccc([N+](=O)[O-])c3)o2)C(=O)NCCCN(C)C)cc1 | 9.75%
CCCOc1ccc2c3c(c(=O)oc2c1OCCC)CCC3 | 5.13%

SMILES | inhibition
NC(N)=N/N=C/c1ccc(OCc2ccc(Cl)cc2Cl)cc1 | 11.7%
Cc1ccc(Cn2c(NC(=O)c3ccco3)nc3ccccc32)cc1 | 17.4%
O=C(CSc1nnnn1C1CCCC1)Nc1ccc2c(c1)OCCO2 | 10.8%
Cc1ccc(N2C(=O)C3N=NN(CC(=O)N4N=C(c5cccc6ccccc56)CC4c4ccccc4)C3C2=O)cc1 (stereo not drawn) | 0.57%
CC(=O)OC(C)C[N+](C)(C)C (stereo not drawn) | 15.3%
CC(C)(C)NCc1cc(Br)ccc1OC1CCCC1 | 21.6% (active)
Cc1ccc(C(=O)C[n+]2cc(-c3ccccc3)n3c2CCCCC3)cc1 | 22.1% (active)
CC(Nc1nc(N2CCN(CCO)CC2)nc2ccccc12)c1ccccc1 (stereo not drawn) | 4.06%
CC1CN(CCCOc2ccccc2-c2ccccc2)CC(C)O1 (stereo not drawn) | 2.5%
O=C(CN1CCN(c2ncc(C(F)(F)F)cc2Cl)CC1)Nc1ccc2c(c1)OCO2 | 12.4%
COc1ccccc1N1CCN(C(=O)CN(Cc2ccc(Cl)cc2)S(C)(=O)=O)CC1 | 11.6%
CCCCc1c(O)nc2n(c1=O)CCS2 | 1.41%
O=C(Cc1cccs1)N(CC1CCCO1)C1(C(=O)NC2CCCCC2)CCCCC1 (stereo not drawn) | 9.42%
OC(COCCC12CC3CC(CC(C3)C1)C2)CN1CCCCC1 (stereo not drawn) | 3.08%
CCOC(=O)CSc1nc2c(sc(=S)n2CCc2ccccc2)c(=O)n1Cc1ccco1 | 18.3%
c1ccc2c(NC3C4CC5CC(C4)CC3C5)nc(N3CCOCC3)nc2c1 (stereo not drawn) | 25.2% (active)
O=C(CSc1nc2cc3c(cc2c(=O)n1CCC1=CCCCC1)OCO3)NCc1ccco1 | 4.77%
C/C(=N\NC(=S)NCc1ccccc1)c1ccc(Cl)cc1 | 4.98%
COc1ccc(C(c2nnnn2C2CCCCC2)N2CCN(c3ccccc3F)CC2)cc1 (stereo not drawn) | 15%
CC(C)Cn1cnc2c1c(=O)n(CC(O)c1ccccc1)c(=O)n2CC(C)C (stereo not drawn) | -1.75%
Cc1ccc(SCCC(=O)OCC(=O)Nc2ncc(Cl)cc2Cl)cc1 | 5.19%
COC(=O)c1ccc(COC(=O)c2c(C)nn(Cc3ccccc3Cl)c2Cl)o1 | 7.48%
CCC(=O)c1c[nH]c(C(=O)NCC2CCCO2)c1 (stereo not drawn) | 0.28%

SMILES | inhibition
CCCSc1nc(NCc2ccco2)c2c3c(sc2n1)COC(C)(CC)C3 (stereo not drawn) | 10.4%
COc1ccc(CCN(C(=O)COc2ccccc2)c2nc(-c3ccccc3)cs2)cc1OC | 13.1%
Fc1ccc(-c2nnc(CSc3nnc(-c4ccc5c(c4)OCO5)o3)o2)cc1 | 10.1%
Cc1ccc(/C=N/NC(=O)COc2ccccc2-c2ccccc2)cc1 | 11.6%
COC(=O)C1=C(Nc2ccc(C)cc2)C=C(C)C(C(=O)OC)C1c1ccc(F)cc1 (stereo not drawn) | 19%
CCOC1CCCCC1NS(=O)(=O)c1ccc(Cl)cc1 (stereo not drawn) | -0.15%
Clc1ccccc1-c1cc(COc2ccc3ccccc3c2)no1 | 13.6%
O=C1c2cccnc2C(Nc2ccc(S(=O)(=O)N3CCCCCC3)cc2)N1Cc1ccccc1 (stereo not drawn) | 0.2%
CCCCCCCCn1c2c(c(=N)c3c1CCC3)CCCC2 | 64.7% (active)
O=S(=O)(O)c1nc2ccccc2n1Cc1ccc(Cl)cc1 | 5.94%
COc1ccc(-c2[nH]nc(-c3ccccc3)c2-c2nc3ccccc3[nH]2)cc1 | 13.6%
CCOC(=O)N1CCN(S(=O)(=O)c2ccc(C(=O)Nc3ccc(F)cc3F)cc2)CC1 | 2.56%
O=C(/C=C/c1ccco1)Nc1cccc(-c2nc3ccccc3[nH]2)c1 | 2.58%
CCS(=O)(=O)n1nc(-c2ccccc2)nc1SCc1ccccc1 | 13.5%
COc1ccccc1C1C2=C(COC2=O)Nc2cc3c(cc21)OCO3 (stereo not drawn) | 2.86%
O=C(c1cc(-c2ccc(O)cc2)on1)N1CCCc2ccccc21 | 2.54%
Cc1ccc(-c2cc(C(=O)N3CCc4ccccc4C3)no2)cc1 | 10.9%
CCCCn1nc(C(=O)N2CCc3ccccc32)c2ccccc2c1=O | 3.55%
Cc1cc(C)c2[nH]c(=O)c(CN(Cc3ccccc3)C(=S)NCCCN(C)C)cc2c1 | 15.2%
CCCCCCC(=O)Nc1nc(C)c(-c2csc(Nc3cccc(OC)c3)n2)s1 | 17.8%
COc1cc2c(C(=O)N3CCN(C)CC3)c(CSc3ccccc3)n(C)c2cc1Br | 20.6% (active)
CCc1ccc(CNC(=O)C2CCCN(c3nc4ccccc4o3)C2)cc1 (stereo not drawn) | 13.2%
